Data reported in PubChem BioAssay (NCATS).
Inconclusive results are not listed. The source made the active and inactive calls. Calls follow the shape of the full dose curve.

Experiments:
[1] = Primary qHTS for inhibitors of SARS-S pseudo-typed particle cell entry (AID 1479145); also: nearly all actives have a fitted effect of over 45% in size
[2] = Primary qHTS for Huh7 cytotoxicity: counterscreen for inhibitors of MERS-S pseudotyped particle cell entry (AID 1479147)
[3] = Primary qHTS for inhibitors of MERS-S pseudo-typed particle cell entry (AID 1479149); also: nearly all actives have a fitted effect of over 60% in size
[4] = Primary qHTS for Vero E6 cytotoxicity: counterscreen for inhibitors of SARS-S pseudo-typed particle cell entry (AID 1479150)

Measured: Potency

CC(C)NCCCC1(C(N)=O)c2ccccc2-c2ccccc21
inactive: [1] | [2] | [3] | [4]

Cc1ccc(=O)n(-c2ccccc2)c1
inactive: [1] | [2] | [3] | [4]

N#Cc1cc(NC(=O)C(=O)O)c(Cl)c(NC(=O)C(=O)O)c1
inactive: [1] | [2] | [3] | [4]

Cc1[nH]c(=O)c(C#N)cc1-c1ccc2nccn2c1
inactive: [1] | [2] | [3] | [4]

CN(C)C(=O)Oc1cccc([N+](C)(C)C)c1
inactive: [1] | [2] | [3] | [4]

CCOC(=O)OC(C)OC(=O)[C@@H]1N2C(=O)[C@@H](NC(=O)[C@H](N)c3ccccc3)[C@H]2SC1(C)C (stereo partly drawn)
inactive: [1] | [2] | [3] | [4]

C[C@H](CCC(=O)O)[C@H]1CC[C@H]2[C@@H]3C(=O)C[C@@H]4CC(=O)CC[C@]4(C)[C@H]3CC(=O)[C@]12C
inactive: [1] | [2] | [3] | [4]

NC(CSCC(=O)O)C(=O)O (stereo not drawn)
inactive: [1] | [2] | [3] | [4]

Cc1ccc2c(Cl)cc(Cl)c(O)c2n1
inactive: [1] | [2] | [3] | [4]

Cc1cccc(N(C)C(=S)Oc2ccc3c(c2)CCC3)c1
inactive: [1] | [2] | [3] | [4]

CCCCC[C@H](O)C=C[C@H]1[C@H](O)CC(=O)[C@H]1CC=CCCCC(=O)O
inactive: [1] | [2] | [3] | [4]

O=C(O)CCC(=O)Nc1ccc(S(=O)(=O)Nc2nccs2)cc1
inactive: [1] | [2] | [3] | [4]

CC(=C(CCOC(=O)C(C)C)SSC(CCOC(=O)C(C)C)=C(C)N(C=O)Cc1cnc(C)nc1N)N(C=O)Cc1cnc(C)nc1N
inactive: [1] | [2] | [3] | [4]

CC(C)=CCOc1ccc(/C=C/C(=O)c2ccc(OCC=C(C)C)cc2OCC(=O)O)cc1
inactive: [1] | [2] | [3] | [4]

CCOC(=O)c1cccc(N)c1
inactive: [1] | [2] | [3] | [4]

OC1C(O)C(O)C(O)C(O)C1O (stereo not drawn)
inactive: [1] | [2] | [3] | [4]

Cc1ncc(CSSCc2cnc(C)c(O)c2CO)c(CO)c1O
inactive: [1] | [2] | [3] | [4]

CC(C(=O)O)c1ccc2c(c1)Cc1cccnc1O2 (stereo not drawn)
inactive: [1] | [2] | [3] | [4]

C[C@@H]1CCN(C(=O)[C@H](CCCN=C(N)N)NS(=O)(=O)c2cccc3c2NC[C@H](C)C3)[C@@H](C(=O)O)C1
inactive: [1] | [2] | [3] | [4]

CC(=O)OCC(=O)[C@@]1(O)CCC2C3CCC4=CC(=O)CC[C@]4(C)C3[C@@H](O)C[C@@]21C (stereo partly drawn)
inactive: [1] | [2] | [3] | [4]

Cc1c(N(C)C)c(=O)n(-c2ccccc2)n1C
inactive: [1] | [2] | [3] | [4]

C[C@H]1C[C@H]2[C@@H]3CCC4=CC(=O)C=C[C@]4(C)[C@@]3(Cl)[C@@H](O)C[C@]2(C)[C@@]1(O)C(=O)CO
inactive: [1] | [2] | [3] | [4]

O=[N+]([O-])c1nccn1CO[C@@H](CO)[C@H](O)CO
inactive: [1] | [2] | [3] | [4]

CC(C)Cc1ccc(C(C)C(=O)OCc2ccccn2)cc1 (stereo not drawn)
inactive: [1] | [2] | [3] | [4]

CCCOc1ccc(C(=O)OCCN(CC)CC)cc1N
inactive: [1] | [2] | [3] | [4]

CCC(=O)O[C@]1(C(=O)CCl)[C@@H](C)C[C@H]2[C@@H]3CCC4=CC(=O)C=C[C@]4(C)[C@@]3(F)[C@@H](O)C[C@@]21C
inactive: [1] | [2] | [3] | [4]

C#CCN(C)Cc1ccccc1
inactive: [1] | [2] | [3] | [4]

NC(=O)C1(N2CCCCC2)CCN(CCCC(=O)c2ccc(F)cc2)CC1
inactive: [1] | [2] | [3] | [4]

CCn1cc(C(=O)O)c(=O)c2cc(F)c(N3CCNCC3)nc21
inactive: [1] | [2] | [3] | [4]

CC(C)c1cc2c(cc1S(=O)(=O)O)[C@@]1(C)CCC[C@@](C)(C(=O)O)[C@@H]1CC2
inactive: [1] | [2] | [3] | [4]

CCOc1ccc(NC(C)=O)cc1
inactive: [1] | [2] | [3] | [4]

C#C[C@]1(OC(C)=O)CC[C@H]2[C@@H]3CCC4=C/C(=N/O)CC[C@@H]4[C@H]3CC[C@@]21CC
inactive: [1] | [2] | [3] | [4]
